The values below come from the OligoGym collection.

Among the targets are BARX2; BAX; BBC3; BCL7A; BDH2; BEST2.
Common to all, as to assay: pooled miR-30 sensor sort-seq; sequence = guide strand
What all share (conditions): shRNA
Note: reference of the scale not given here.

TAATCGCAGGTCTCCTTGGAGA yielded a sensor-assay potency score (higher = more potent) with BARX2 of -1.07. TCAATCTCTTCTGATGTGGGGA came in with a sensor-assay potency score (higher = more potent) with BARX2 of 0.111.

Sequence TTGAGACACTCGCTCAGCTTCT registered a sensor-assay potency score (higher = more potent) with BAX of -0.529. Still for that read-out and setting: next, TTGAGCACCAGTTTGCTGGCAA: 0.213; TCGGAAAAAGACCTCTCGGGGG: -0.669; TGCGCTTGAGACACTCGCTCAG: 0.0222. With TGTGCGTTGAGGTCGTCCGCCA, the sensor-assay potency score (higher = more potent) with BBC3 was -0.785. TACTGTCCAGTTCGTCCCCGAT had a sensor-assay potency score (higher = more potent) in the assay with BAX of -0.951.

AATCATCCTCTGCAGCTCCATG yielded a sensor-assay potency score (higher = more potent) in the assay with BAX of -1.42.

The sequence AAACATGTCAGCTGCCACTCGG showed a sensor-assay potency score (higher = more potent) in the assay with BAX of -0.504.

Sequence TCTTGGTGGACGCATCCTGAGG returned a sensor-assay potency score (higher = more potent) with BAX of -1.92. Take TCGTACTGTGCGTTGAGGTCGT: the sensor-assay potency score (higher = more potent) with BBC3 was determined as 0.393. TGATGGTTCTGATCAGTTCCGG had a sensor-assay potency score (higher = more potent) in the assay with BAX of -0.352. On the same count and under the same terms, next, TTACTGTCCAGTTCGTCCCCGA: -0.0654. With TCAGCTTCAATCTCTTCTGATG, the sensor-assay potency score (higher = more potent) with BARX2 is -1.18. TGCTCCTCTTGTCTCCGCCGCT showed a sensor-assay potency score (higher = more potent) with BBC3 of -1.11. In the assay with BAX, TCATGATCTGCTCAGAGCTGGT yielded a sensor-assay potency score (higher = more potent) of -1.61.

Turning to TGCTCCGCCAGCGAGAGCGAGG, the sensor-assay potency score (higher = more potent) with BBC3 is -2.06. The same measure, in the same setting: with TGCGTTGAGGTCGTCCGCCATC the figure was -1.7. TTTAAGACAGAAACCTTTCGGC came in with a sensor-assay potency score (higher = more potent) in the assay with BCL7A of 0.668. Sequence TTAGAAAATGGAATCCAGCAGA yielded a sensor-assay potency score (higher = more potent) with BCL7A of -0.0728. In turn, AAACTGATCAATTTGTTTCTTC had a sensor-assay potency score (higher = more potent) with BDH2 of 0.524. Still for that read-out and setting: with TTCTTTCTTGTAGAGATGGCGT the figure was -0.55.

Consider TTCTCTGAGCTGTTCATCGAAT, for which the sensor-assay potency score (higher = more potent) in the assay with BCL7A was -0.798.

In the case of ATAAATCACAAGCTTCTCGAAG, the sensor-assay potency score (higher = more potent) in the assay with BEST2 was -0.809. In the assay with BDH2, TATTGCCAGATTTCTGAGCAAG yielded a sensor-assay potency score (higher = more potent) of -1.16.

With TTGGACTCATTAATGTCTGTGG, the sensor-assay potency score (higher = more potent) with BDH2 is -0.0604.

For the sequence TACTGCTGTACAACACACCAAA, in the assay with BCL7A, the sensor-assay potency score (higher = more potent) was -0.883. Same read-out and setting: next, TTTCTCTGAGCTGTTCATCGAA: -0.326; TATCGTTACATAGAGAAGTGGG: 0.305; TAGGGATGTGTCACCAACGGTC: -0.791.

In the assay with BCL7A, TTGTTTTTGTCATCAACCTTGG returned a sensor-assay potency score (higher = more potent) of -0.192. Still for that read-out and setting: next, TGAGCCACACTTCTCGTCCTTG: -0.721; TACAGCAGCAACACAAATGGAA: -0.286; TAACACACAACTCAAAGGGAGT: -1.29. Regarding TAGTGAAAGAGCATTCCACATT, the sensor-assay potency score (higher = more potent) with BEST2 was -0.946. Turning to TAATATTGCCAGATTTCTGAGC, in the assay with BDH2, the sensor-assay potency score (higher = more potent) was -0.452. For the sequence TTGTGGAATGTGTAGCCGCAGC, the sensor-assay potency score (higher = more potent) with BCL7A is -1.01.

The sequence TTCCATGATGGACAAAACCAGC showed a sensor-assay potency score (higher = more potent) with BDH2 of -1.2. In the assay with BCL7A, TTGAAATTCAGGAACATTTTGA displayed a sensor-assay potency score (higher = more potent) of -0.466. Regarding TAGCGCATGAGTGTGCGCCGGT, the sensor-assay potency score (higher = more potent) with BEST2 was -0.558.

The sequence TTGGTTGTGCTGTACACACATC yielded a sensor-assay potency score (higher = more potent) with BDH2 of -1.05. TTACATAAGCAGATTCATCAGA: the sensor-assay potency score (higher = more potent) in the assay with BDH2 was determined as 0.11. AACTTCTTGCGCTCCTCGCGGG returned a sensor-assay potency score (higher = more potent) with BEST2 of -0.5. In turn, TTTGTTTCTTCTTTGTGACATC registered a sensor-assay potency score (higher = more potent) with BDH2 of -0.953.

In turn, TTCATCGAATGTTCCATCGAGG registered a sensor-assay potency score (higher = more potent) with BCL7A of -0.362.

In the assay with BEST2, TACGCTAATCCAGTCATAGTGA had a sensor-assay potency score (higher = more potent) of -0.195. The sequence TAAATCACAAGCTTCTCGAAGT had a sensor-assay potency score (higher = more potent) with BEST2 of -0.564. Sequence TTGATCATCAGGTACATGCTGC registered a sensor-assay potency score (higher = more potent) with BDH2 of 0.603. On the same count and under the same terms, next, TTCACAACTCCTTTGACGCTGG: 0.0987. ATACATCTCGTCCACTGCCAGC: in the assay with BEST2, the sensor-assay potency score (higher = more potent) is -1.42.

Take TTTTGCAGTCTTGTCATTCTGC: in the assay with BCL7A, the sensor-assay potency score (higher = more potent) was determined as 0.59. TTGTACAAACCATATCTACTGA: the sensor-assay potency score (higher = more potent) in the assay with BCL7A was -0.0617. On the same count and under the same terms, next, TTGATATCATCTTTGGCCCGGC: -0.0024; TTCAGGAACATTTTGATTCTTC: -0.0367; ATAATGAACATTCCAAACCATG: -1.57. Same read-out and setting: with ATTCTGACCACTGCGATCCTGC the figure was -0.637.

The sequence TTAAAGAGAACATCAAGTCTCT yielded a sensor-assay potency score (higher = more potent) with BDH2 of 0.782. In the case of TTCAGGTTTTCAAACTTCTTGC, the sensor-assay potency score (higher = more potent) in the assay with BEST2 was -0.208. The sequence AACATTTTGATTCTTCTCGAAG showed a sensor-assay potency score (higher = more potent) in the assay with BCL7A of -1.09.
